The full data set covers some 8,800 targets. This sample favours those with a hit. About 0.5% of all pairs of compound and target were hits.
How the values were obtained:
Assay in all cases: log2 fold change, soluble protein after heating vs DMSO (PISA); higher = thermal stabilisation; K562 lysate, 10 uM; active = over 0.2 and 3.5 SD of the protein, either way, in both replicates (recomputed)
vemurafenib = compound: CCCS(=O)(=O)Nc1ccc(F)c(C(=O)c2c[nH]c3ncc(-c4ccc(Cl)cc4)cc23)c1F [vemurafenib]
Outline: (§1)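 Values give the log-two fold change in thermal stability against solvent controls, from duplicates. Crude K562 extract at 1 mg/mL protein, made by dounce homogenisation in PBS pH 7.4 with 1 mM MgCl2, was treated with 10 μM compound for 30 min. After 3 min heating across 48°C-58°C, aliquots were pooled, adjusted to 0.5% NP-40 at 4°C and centrifuged at 21,000xg for 90 min. The supernatant was measured by TMTpro 16plex LC-MS/MS with channel sums equalised.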

[1] = compound: CCCS(=O)(=O)Nc1ccc(F)c(C(=O)c2c[nH]c3ncc(Cl)cc23)c1F
Outline: as §1

barasertib = compound: CCN(CCCOc1ccc2c(Nc3cc(CC(=O)Nc4cccc(F)c4)[nH]n3)ncnc2c1)CCOP(=O)(O)O [barasertib]
Outline: as §1

[2] = compound: CC[C@@H]1C(=O)N(C)c2cnc(Nc3ccc(C(=O)NC4CCN(C)CC4)cc3OC)nc2N1C1CCCC1
Outline: as §1

volasertib = compound: CC[C@@H]1C(=O)N(C)c2cnc(Nc3ccc(C(=O)N[C@H]4CC[C@H](N5CCN(CC6CC6)CC5)CC4)cc3OC)nc2N1C(C)C [volasertib]
Outline: as §1

[3] = compound: CCn1c(C(=O)N(C2CC2)C2CC2)cc2c3c(ncn3C)c(Nc3cc(C)n(C)n3)nc21
Outline: as §1

[4] = compound: CCn1cc(-c2ccnc3[nH]c(-c4cccc(CN(C)C)c4)cc23)c(-c2ccc(NC(=O)N(C)C)cc2)n1
Outline: as §1

[5] = compound: CN1CCC(CNc2ccc3ncc(-c4cccc(OC(F)(F)F)c4)n3n2)CC1
Outline: as §1

saracatinib = compound: CN1CCN(CCOc2cc(OC3CCOCC3)c3c(Nc4c(Cl)ccc5c4OCO5)ncnc3c2)CC1 [saracatinib]
Outline: as §1

sotrastaurin = compound: CN1CCN(c2nc(C3=C(c4c[nH]c5ccccc45)C(=O)NC3=O)c3ccccc3n2)CC1 [sotrastaurin]
Outline: as §1

alvocidib = compound: CN1CC[C@H](c2c(O)cc(O)c3c(=O)cc(-c4ccccc4Cl)oc23)[C@H](O)C1 [alvocidib]
Outline: as §1

Tubastatin A = compound: CN1CCc2c(c3ccccc3n2Cc2ccc(C(=O)NO)cc2)C1 [Tubastatin A]
Outline: as §1

[6] = compound: CNC(=O)C1=CC=CC=C1NC2=NC(=NC=C2Cl)NC3=C(C=C(C=C3)N4CCOCC4)OC
Outline: as §1

defactinib = compound: CNC(=O)c1ccc(Nc2ncc(C(F)(F)F)c(NCc3nccnc3N(C)S(C)(=O)=O)n2)cc1 [defactinib]
Outline: as §1

[7] = compound: CNc1nc(-c2ccc3c(N)n[nH]c3c2)cc(N2C[C@@H](C(=O)NC3CCCCC3)CC[C@H]2C)n1
Outline: as §1

encorafenib = compound: COC(=O)N[C@@H](C)CNc1nccc(-c2cn(C(C)C)nc2-c2cc(Cl)cc(NS(C)(=O)=O)c2F)n1 [encorafenib]
Outline: as §1

[8] = compound: COC(=O)[C@H](CCSC)NC(=O)C1=C(C=C(C=C1)NC[C@H](CS)N)C2=CC=CC=C2
Outline: as §1

alisertib = compound: COc1cc(Nc2ncc3c(n2)-c2ccc(Cl)cc2C(c2c(F)cccc2OC)=NC3)ccc1C(=O)O [alisertib]
Outline: as §1

[9] = compound: COc1cc2nc(-c3cc(F)ccc3O)nc(N[C@@H]3CNC[C@H]3C(C)(C)O)c2cc1OC
Outline: as §1

gefitinib = compound: COc1cc2ncnc(Nc3ccc(F)c(Cl)c3)c2cc1OCCCN1CCOCC1 [gefitinib]
Outline: as §1

Measured: log2 fold change

FAM83D (UniProt Q9H4H8)
inactive: vemurafenib -0.015 | [1] 0 | barasertib 0.074 | [2] 0.045 | volasertib -0.047 | [3] -0.01 | [4] -0.052 | [5] 0.029 | saracatinib -0.008 | sotrastaurin 0.032 | alvocidib -0.009 | Tubastatin A -0.044 | [6] 0.005 | defactinib -0.007 | [7] 0.022 | encorafenib 0.026 | [8] 0.017 | alisertib 0.015 | [9] 0.062 | gefitinib 0.009

ETHE1 (UniProt O95571)
Sequence of UniProt O95571 (O95571 whole entry, looked up): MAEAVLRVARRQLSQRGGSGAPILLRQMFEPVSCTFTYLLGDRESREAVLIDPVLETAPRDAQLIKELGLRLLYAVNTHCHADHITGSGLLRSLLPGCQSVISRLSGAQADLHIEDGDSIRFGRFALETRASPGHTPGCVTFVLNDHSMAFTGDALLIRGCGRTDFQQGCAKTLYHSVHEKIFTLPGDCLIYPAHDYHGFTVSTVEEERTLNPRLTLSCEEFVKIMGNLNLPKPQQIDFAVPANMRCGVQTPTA
inactive: vemurafenib -0.018 | [1] 0.022 | barasertib 0.076 | [2] -0.013 | volasertib -0.017 | [3] -0.007 | [4] 0.044 | [5] 0.003 | saracatinib 0.001 | sotrastaurin -0.004 | alvocidib -0.076 | Tubastatin A 0.035 | [6] -0.014 | defactinib -0.008 | [7] -0.021 | encorafenib 0.008 | [8] 0.037 | alisertib 0.094 | [9] 0.022 | gefitinib -0.14

EXOC6 (UniProt Q8TAG9)
Sequence of UniProt Q8TAG9 (Q8TAG9 whole entry, looked up): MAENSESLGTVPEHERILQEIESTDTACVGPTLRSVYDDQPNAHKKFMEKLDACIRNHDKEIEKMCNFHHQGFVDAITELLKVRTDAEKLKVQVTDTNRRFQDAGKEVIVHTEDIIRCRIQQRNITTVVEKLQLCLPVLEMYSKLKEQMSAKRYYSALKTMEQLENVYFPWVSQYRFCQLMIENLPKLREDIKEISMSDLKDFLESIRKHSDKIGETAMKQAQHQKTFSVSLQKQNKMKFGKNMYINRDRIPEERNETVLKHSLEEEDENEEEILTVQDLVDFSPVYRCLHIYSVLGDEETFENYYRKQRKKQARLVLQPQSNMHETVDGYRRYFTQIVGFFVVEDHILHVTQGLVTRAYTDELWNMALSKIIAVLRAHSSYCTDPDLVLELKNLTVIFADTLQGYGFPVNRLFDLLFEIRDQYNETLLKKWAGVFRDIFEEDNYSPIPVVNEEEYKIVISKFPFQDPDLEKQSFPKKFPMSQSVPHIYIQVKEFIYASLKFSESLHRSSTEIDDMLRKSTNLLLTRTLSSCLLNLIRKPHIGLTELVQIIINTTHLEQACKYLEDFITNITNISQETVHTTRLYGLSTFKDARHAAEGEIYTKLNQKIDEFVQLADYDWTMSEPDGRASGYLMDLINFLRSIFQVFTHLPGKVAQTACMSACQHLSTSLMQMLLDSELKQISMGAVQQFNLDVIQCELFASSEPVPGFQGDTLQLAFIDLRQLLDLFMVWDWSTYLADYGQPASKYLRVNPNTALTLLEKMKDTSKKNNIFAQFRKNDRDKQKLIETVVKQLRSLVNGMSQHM
inactive: vemurafenib -0.041 | [1] 0.033 | barasertib 0.032 | [2] -0.033 | volasertib -0.047 | [3] 0.032 | [4] -0.05 | [5] -0.075 | saracatinib 0.018 | sotrastaurin 0.06 | alvocidib -0.014 | Tubastatin A -0.092 | [6] 0.013 | defactinib 0.008 | [7] -0.017 | encorafenib 0.015 | [8] 0.039 | alisertib 0.007 | [9] 0.016 | gefitinib 0.003

EEFSEC (UniProt P57772)
Sequence of UniProt P57772 (P57772 whole entry, looked up): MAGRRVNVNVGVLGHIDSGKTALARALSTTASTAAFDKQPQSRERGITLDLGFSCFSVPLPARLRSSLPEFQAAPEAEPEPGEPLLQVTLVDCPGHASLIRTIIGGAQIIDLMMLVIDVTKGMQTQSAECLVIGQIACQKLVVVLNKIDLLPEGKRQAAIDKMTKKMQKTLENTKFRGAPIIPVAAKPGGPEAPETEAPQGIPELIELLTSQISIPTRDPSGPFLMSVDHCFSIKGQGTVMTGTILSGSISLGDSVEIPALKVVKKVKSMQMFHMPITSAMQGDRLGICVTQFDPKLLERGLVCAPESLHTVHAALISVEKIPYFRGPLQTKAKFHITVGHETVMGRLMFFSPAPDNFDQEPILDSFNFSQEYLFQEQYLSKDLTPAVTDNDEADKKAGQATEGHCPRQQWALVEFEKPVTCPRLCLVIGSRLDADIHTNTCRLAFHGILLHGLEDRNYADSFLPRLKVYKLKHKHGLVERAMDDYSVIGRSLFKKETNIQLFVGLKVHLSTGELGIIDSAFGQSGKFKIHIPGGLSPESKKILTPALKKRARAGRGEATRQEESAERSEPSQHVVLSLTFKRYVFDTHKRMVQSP
inactive: vemurafenib 0.031 | [1] 0.024 | barasertib 0.031 | [2] -0.067 | volasertib -0.035 | [3] -0.012 | [4] -0.073 | [5] 0.009 | saracatinib -0.015 | sotrastaurin -0.016 | alvocidib -0.008 | Tubastatin A -0.157 | [6] 0.019 | defactinib 0.036 | [7] -0.017 | encorafenib 0.018 | [8] 0.098 | alisertib 0.019 | [9] 0 | gefitinib -0.012

DUS2 (UniProt Q9NX74)
active: [8] 0.352
inactive: vemurafenib 0.022 | [1] 0.032 | barasertib -0.026 | [2] -0.033 | volasertib -0.071 | [3] -0.016 | [4] -0.095 | [5] 0.023 | saracatinib -0.095 | sotrastaurin -0.017 | alvocidib 0.056 | Tubastatin A -0.084 | [6] 0.013 | defactinib 0.016 | [7] -0.045 | encorafenib -0.027 | alisertib -0.007 | [9] 0.013 | gefitinib 0.026

EDARADD (UniProt Q8WWZ3)
active: barasertib 0.255
inactive: vemurafenib -0.066 | [1] 0.02 | [2] -0.023 | volasertib -0.006 | [3] -0.011 | [4] -0.14 | [5] 0.057 | saracatinib 0.04 | sotrastaurin -0.074 | alvocidib -0.015 | Tubastatin A -0.003 | [6] 0.019 | defactinib 0.009 | [7] -0.068 | encorafenib 0.013 | [8] -0.072 | alisertib -0.075 | [9] 0.027 | gefitinib 0.043

ESPL1 (UniProt Q14674)
inactive: vemurafenib 0.049 | [1] 0.204 | barasertib 0.054 | [2] 0.039 | volasertib 0.09 | [3] -0.002 | [4] -0.047 | [5] -0.012 | saracatinib -0.065 | sotrastaurin -0.023 | alvocidib 0.044 | Tubastatin A -0.023 | [6] 0.129 | defactinib -0.188 | [7] 0.053 | encorafenib 0.101 | [8] -0.013 | alisertib 0.004 | [9] -0.233 | gefitinib -0.009

GEMIN5 (UniProt Q8TEQ6)
Sequence of UniProt Q8TEQ6 (Q8TEQ6 whole entry, looked up): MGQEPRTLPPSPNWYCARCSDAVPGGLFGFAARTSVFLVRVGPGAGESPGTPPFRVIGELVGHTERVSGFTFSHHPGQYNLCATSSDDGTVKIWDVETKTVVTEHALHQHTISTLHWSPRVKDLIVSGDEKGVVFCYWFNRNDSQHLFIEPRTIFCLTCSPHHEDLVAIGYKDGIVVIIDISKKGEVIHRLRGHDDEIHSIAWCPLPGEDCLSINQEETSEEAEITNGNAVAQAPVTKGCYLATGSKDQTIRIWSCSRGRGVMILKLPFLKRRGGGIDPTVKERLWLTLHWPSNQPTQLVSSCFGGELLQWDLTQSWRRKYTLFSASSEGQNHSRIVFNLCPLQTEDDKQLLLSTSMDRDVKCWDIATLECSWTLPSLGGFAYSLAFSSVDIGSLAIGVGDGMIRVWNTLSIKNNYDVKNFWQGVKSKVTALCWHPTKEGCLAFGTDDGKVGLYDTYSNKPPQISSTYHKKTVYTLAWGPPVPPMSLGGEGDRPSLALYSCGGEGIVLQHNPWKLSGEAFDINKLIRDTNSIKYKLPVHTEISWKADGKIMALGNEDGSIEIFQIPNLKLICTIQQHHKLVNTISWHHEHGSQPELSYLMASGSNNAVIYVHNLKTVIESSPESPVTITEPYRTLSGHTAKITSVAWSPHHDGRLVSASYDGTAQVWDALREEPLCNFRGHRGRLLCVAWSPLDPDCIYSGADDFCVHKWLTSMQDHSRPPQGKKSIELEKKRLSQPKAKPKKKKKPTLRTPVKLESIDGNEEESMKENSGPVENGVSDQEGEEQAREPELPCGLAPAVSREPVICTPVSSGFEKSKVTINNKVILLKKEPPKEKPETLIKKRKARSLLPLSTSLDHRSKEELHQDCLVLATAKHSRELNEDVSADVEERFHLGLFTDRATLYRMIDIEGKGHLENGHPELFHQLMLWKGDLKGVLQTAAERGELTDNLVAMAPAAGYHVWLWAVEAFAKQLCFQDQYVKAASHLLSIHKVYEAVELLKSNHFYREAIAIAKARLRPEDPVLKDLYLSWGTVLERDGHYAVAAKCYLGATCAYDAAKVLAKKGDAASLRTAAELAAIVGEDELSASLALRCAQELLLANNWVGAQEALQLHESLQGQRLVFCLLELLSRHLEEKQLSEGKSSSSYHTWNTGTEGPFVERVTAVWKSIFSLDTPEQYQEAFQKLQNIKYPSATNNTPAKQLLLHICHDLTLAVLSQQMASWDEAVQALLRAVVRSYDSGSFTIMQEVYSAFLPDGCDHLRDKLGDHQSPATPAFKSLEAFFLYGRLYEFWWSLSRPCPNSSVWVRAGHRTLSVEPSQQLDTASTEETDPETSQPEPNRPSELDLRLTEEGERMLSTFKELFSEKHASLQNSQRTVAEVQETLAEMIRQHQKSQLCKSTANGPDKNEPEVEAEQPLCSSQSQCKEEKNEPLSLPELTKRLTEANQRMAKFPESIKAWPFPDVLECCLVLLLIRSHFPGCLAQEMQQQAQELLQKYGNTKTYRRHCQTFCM
inactive: vemurafenib 0.006 | [1] 0.008 | barasertib 0.004 | [2] -0.085 | volasertib -0.069 | [3] 0.066 | [4] -0.052 | [5] -0.061 | saracatinib 0.018 | sotrastaurin 0.015 | alvocidib 0.023 | Tubastatin A -0.21 | [6] 0.027 | defactinib 0.031 | [7] -0.007 | encorafenib 0.011 | [8] 0.057 | alisertib 0.014 | [9] -0.019 | gefitinib -0.032

DSTN (UniProt P60981)
Sequence of UniProt P60981 (P60981 whole entry, looked up): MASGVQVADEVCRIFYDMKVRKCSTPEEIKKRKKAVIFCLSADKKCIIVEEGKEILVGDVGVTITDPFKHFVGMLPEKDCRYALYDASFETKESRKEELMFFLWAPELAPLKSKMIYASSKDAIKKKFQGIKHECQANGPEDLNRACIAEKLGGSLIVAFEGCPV
inactive: vemurafenib -0.006 | [1] -0.002 | barasertib -0.005 | [2] -0.015 | volasertib -0.013 | [3] 0.015 | [4] 0.025 | [5] 0.035 | saracatinib -0.005 | sotrastaurin -0.011 | alvocidib -0.011 | Tubastatin A -0.089 | [6] 0.015 | defactinib 0.002 | [7] -0.072 | encorafenib -0.011 | [8] -0.071 | alisertib -0.013 | [9] -0.02 | gefitinib -0.043

GCDH (UniProt Q92947)
Sequence of UniProt Q92947 (Q92947 whole entry, looked up): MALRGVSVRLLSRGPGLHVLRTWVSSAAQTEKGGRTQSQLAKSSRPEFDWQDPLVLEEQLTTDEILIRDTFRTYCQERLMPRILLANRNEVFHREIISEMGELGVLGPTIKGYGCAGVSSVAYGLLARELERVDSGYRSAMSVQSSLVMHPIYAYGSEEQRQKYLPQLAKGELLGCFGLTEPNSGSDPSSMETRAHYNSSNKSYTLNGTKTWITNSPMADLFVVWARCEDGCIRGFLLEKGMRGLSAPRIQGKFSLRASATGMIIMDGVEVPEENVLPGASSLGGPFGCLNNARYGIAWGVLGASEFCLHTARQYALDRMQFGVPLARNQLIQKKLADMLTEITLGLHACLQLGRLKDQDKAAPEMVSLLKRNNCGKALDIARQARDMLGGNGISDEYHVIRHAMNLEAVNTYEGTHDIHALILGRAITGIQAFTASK
inactive: vemurafenib 0.031 | [1] 0.025 | barasertib -0.054 | [2] 0.002 | volasertib 0.022 | [3] -0.003 | [4] -0.07 | [5] -0.077 | saracatinib -0.041 | sotrastaurin -0.041 | alvocidib 0.018 | Tubastatin A -0.069 | [6] -0.049 | defactinib 0.004 | [7] 0.057 | encorafenib -0.049 | [8] 0.159 | alisertib 0.049 | [9] 0.006 | gefitinib -0.004

EIF1 (UniProt P41567)
Sequence of UniProt P41567 (P41567 whole entry, looked up): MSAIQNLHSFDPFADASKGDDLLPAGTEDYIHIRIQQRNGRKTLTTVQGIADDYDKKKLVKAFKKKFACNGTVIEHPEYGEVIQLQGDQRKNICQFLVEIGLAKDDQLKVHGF
active: gefitinib -0.247
inactive: vemurafenib 0.013 | [1] -0.014 | barasertib -0.053 | [2] 0.053 | volasertib 0.023 | [3] -0.05 | [4] 0.009 | [5] 0.084 | saracatinib -0.02 | sotrastaurin -0.042 | alvocidib -0.033 | Tubastatin A 0.084 | [6] -0.039 | defactinib -0.013 | [7] -0.02 | encorafenib -0.017 | [8] -0.032 | alisertib -0.006 | [9] 0.005

EPN2 (UniProt O95208)
Sequence of UniProt O95208 (O95208 whole entry, looked up): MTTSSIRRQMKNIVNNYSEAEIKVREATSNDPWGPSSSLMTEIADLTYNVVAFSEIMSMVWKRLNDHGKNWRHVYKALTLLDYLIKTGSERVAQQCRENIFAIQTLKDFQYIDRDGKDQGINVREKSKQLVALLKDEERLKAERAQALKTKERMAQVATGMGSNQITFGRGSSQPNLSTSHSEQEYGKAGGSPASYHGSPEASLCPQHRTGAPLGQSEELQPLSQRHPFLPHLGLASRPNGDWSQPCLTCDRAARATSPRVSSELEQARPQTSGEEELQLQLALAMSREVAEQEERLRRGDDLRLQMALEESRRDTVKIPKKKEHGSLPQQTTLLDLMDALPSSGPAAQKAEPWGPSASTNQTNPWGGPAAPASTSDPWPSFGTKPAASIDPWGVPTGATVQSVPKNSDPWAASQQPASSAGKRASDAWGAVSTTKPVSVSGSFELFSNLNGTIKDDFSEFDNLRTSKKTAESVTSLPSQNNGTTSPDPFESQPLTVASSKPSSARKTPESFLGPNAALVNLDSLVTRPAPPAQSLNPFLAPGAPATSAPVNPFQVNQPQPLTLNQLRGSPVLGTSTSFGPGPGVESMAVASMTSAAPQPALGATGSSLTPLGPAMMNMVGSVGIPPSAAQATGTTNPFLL
active: [4] -0.417
inactive: vemurafenib 0.019 | [1] 0.027 | barasertib 0.043 | [2] 0.044 | volasertib 0.016 | [3] -0.002 | [5] 0.08 | saracatinib 0.004 | sotrastaurin 0.002 | alvocidib -0.079 | Tubastatin A -0.008 | [6] 0.001 | defactinib 0.005 | [7] 0.009 | encorafenib 0.016 | [8] -0.051 | alisertib 0.002 | [9] 0.03 | gefitinib -0.014

ECI2 (UniProt O75521)
inactive: vemurafenib 0.071 | [1] 0.013 | barasertib 0.007 | [2] 0.059 | volasertib -0.013 | [3] 0.004 | [4] -0.021 | [5] -0.017 | saracatinib -0.003 | sotrastaurin -0.045 | alvocidib -0.033 | Tubastatin A 0.054 | [6] -0.054 | defactinib -0.038 | [7] 0.03 | encorafenib -0.006 | [8] -0.067 | alisertib 0.004 | [9] -0.008 | gefitinib 0.011

FAM118B (UniProt Q9BPY3)
Sequence of UniProt Q9BPY3 (Q9BPY3 whole entry, looked up): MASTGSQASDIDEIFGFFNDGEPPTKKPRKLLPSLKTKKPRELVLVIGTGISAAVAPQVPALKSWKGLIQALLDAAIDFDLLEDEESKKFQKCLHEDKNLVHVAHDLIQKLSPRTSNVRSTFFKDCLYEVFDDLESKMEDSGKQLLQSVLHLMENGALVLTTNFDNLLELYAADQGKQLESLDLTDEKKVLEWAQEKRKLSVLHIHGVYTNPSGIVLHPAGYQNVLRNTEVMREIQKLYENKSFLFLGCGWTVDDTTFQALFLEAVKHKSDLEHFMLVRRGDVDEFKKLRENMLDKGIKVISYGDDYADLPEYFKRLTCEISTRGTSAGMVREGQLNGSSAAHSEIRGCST
inactive: vemurafenib -0.06 | [1] 0.03 | barasertib 0.004 | [2] -0.014 | volasertib 0.001 | [3] 0.022 | [4] -0.03 | [5] -0.027 | saracatinib 0.004 | sotrastaurin 0.048 | alvocidib -0.023 | Tubastatin A -0.058 | [6] -0.002 | defactinib 0.037 | [7] -0.009 | encorafenib 0.026 | [8] -0.048 | alisertib -0.011 | [9] -0.043 | gefitinib 0.016

GALNT2 (UniProt Q10471)
inactive: vemurafenib 0.013 | [1] 0.014 | barasertib 0.003 | [2] -0.014 | volasertib 0.002 | [3] 0.042 | [4] 0.065 | [5] 0.035 | saracatinib -0.004 | sotrastaurin 0.016 | alvocidib -0.069 | Tubastatin A 0.073 | [6] -0.004 | defactinib 0.008 | [7] -0.057 | encorafenib 0.048 | [8] -0.047 | alisertib 0.028 | [9] -0.021 | gefitinib -0.021

FTSJ3 (UniProt Q8IY81)
inactive: vemurafenib -0.004 | [1] -0.011 | barasertib 0.006 | [2] 0.011 | volasertib -0.033 | [3] 0.024 | [4] 0 | [5] -0.005 | saracatinib 0.015 | sotrastaurin -0.003 | alvocidib 0.031 | Tubastatin A -0.073 | [6] -0.018 | defactinib 0.026 | [7] 0.007 | encorafenib -0.028 | [8] 0.031 | alisertib 0.005 | [9] -0.036 | gefitinib 0.004

Reference: the supplement of paper PMC10849652
